Source: PubChem
The list is not random: actives were taken first. Their share in the collection is about 4.1%.
Gli-Sufu block: Gli-Sufu pathway antagonists, primary screen, luciferase luminescence, Sufu-KO-LIGHT cells, uHTS; Sufu-KO-LIGHT fibroblasts, Gli luciferase reporter luminescence; inhibition, % at 5 µM; 340,000 compounds, 0.74% hits; AID 588413, 2011;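 active = inhibition above about 55%, limit read from the data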;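 also: 0% = DMSO-treated cells and 100% = wells with medium but no cells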
Mdm2-MdmX inh: inhibitors of human Mdm2-MdmX association, primary screen, cell-based, luminescence, split luciferase, SaOS-2, uHTS | Protein Mdm4 (Homo sapiens) + E3 ubiquitin-protein ligase Mdm2 (Homo sapiens), … | SaOS-2 split-luciferase Mdm2/MdmX complementation | inhibition, % at 8 µM | 330,000 compounds, 3% hits | AID 485346, 2010;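 active = inhibition of at least 50% at 8 µM in the primary screen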
aSyn UTR inh: MLPCN primary screen, SNCA 5' untranslated region; alpha-synuclein 5'UTR reporter, inhibitor activity; AID 1813, 2009; inhibition, % (tested at 7.5 µM); 300,000 compounds, 0.82% hits; in the data active = inhibition above about 60%;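 also: H4 neuroglioblastoma cells stably carrying SNCA 5'UTR luciferase fusion; 0% = DMSO wells and 100% = positive control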
Jurkat NFkB inh: inhibitors of induced NF-kB luciferase reporter, primary screen, TCR NF-kB activation inhibitor project, cell-based, luminescence, uHTS | Jurkat, PMA/ionomycin-induced NF-kB luciferase reporter | inhibition, % at 4 µM | 330,000 compounds, 0.53% hits; in the data active = inhibition above about 50%
KLF5 inh: KLF5 expression inhibitors, primary screen, DLD-1 cells, luminescence | 290,000 compounds, 0.23% hits | DLD-1 KLF5 promoter-luciferase reporter | inhibition, % at 5 µM;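 active = inhibition above a per-plate limit of that plate's mean compound inhibition plus 3 SD, cut at about 60% in these data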;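 also: 0% = DMSO wells and 100% = LY294002 at 200 µM; higher means less KLF5 promoter-driven luciferase light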
697 NFkB inh: inhibitors of PMA/ionomycin-induced NF-kB reporter, 697 cells, primary screen, B-cell NF-kB inhibitor project, cell-based, luminescence, uHTS | AID 435022, 2010 | inhibition, % at 4 µM | 330,000 compounds, 0.33% hits | 697 B-cell NF-kB luciferase reporter, 16 h; in the data active = inhibition above about 35%
Mdm2-MdmX conf: Mdm2-MdmX complex disruptors, retested hits, confirmation, luminescence, single concentration. 10,000 compounds, 55% hits. inhibition, % at 8 µM. shares compounds with Mdm2-MdmX inh. Mdm2-MdmX binding, luminescent assay; in the data active = inhibition above about 40%
FLuc counter: full-length luciferase signal inhibition, confirmation, counter-screen for Mdm2/MdmX interaction inhibitor project, cell-based, single concentration, SaOS-2; shares compounds with Mdm2-MdmX inh; SaOS-2 full-length luciferase counterscreen, luminescence; inhibition, % at 8 µM; 6,200 compounds, 77% hits; AID 504607, 2011;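 active = mean inhibition at 8 µM reaching about 37%, which flags the compound as non-specific, limit read from the data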;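 also: p53-null SaOS-2 cells with luciferase driven by a doxycycline-inducible promoter; compound on cells about two nights before reading with doxycycline added after day one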
* hit, by the source's call; · = not tested or not shown.

SMILES | Gli-Sufu block | Mdm2-MdmX inh | aSyn UTR inh | Jurkat NFkB inh | KLF5 inh | 697 NFkB inh | Mdm2-MdmX conf | FLuc counter
Cc1ccc(C)c(N2CCN(CCCNC(=O)CCC(=O)N3CCOc4ccc(Cl)cc43)CC2)c1 | · | 78* | 5 | 21 | -9 | -21 | 43* | 56*
CC(C)CC(NC(=O)c1ccc(Cl)cc1)C(=O)OCC(=O)c1ccc2c(c1)NC(=O)CO2 (centres undefined) | 1 | 95* | 96* | -4 | -23 | 6 | 94* | 17
COc1ccc(NC(=O)CN2CCN(C3c4ccccc4-c4ccccc43)CC2)c(OC)c1 | 3 | 94* | 34 | 3 | -14 | -25 | 21 | ·
CCOC(=O)c1sc(NC(=O)c2c(C)nn(Cc3ccccc3)c2C)cc1C | 2 | 53* | · | -17 | 0 | -10 | 27 | ·
COc1ccc(-c2ccc(=O)n(CC(=O)Nc3nnc(C(C)C)s3)n2)cc1OC | 4 | 5 | 35 | 0 | -29 | 10 | · | ·
Cc1cc(S(=O)(=O)c2ccc([N+](=O)[O-])cn2)ccc1Br | 6 | 99* | 13 | 2 | · | -35 | 99* | 39*
CCC1CCCCN1S(=O)(=O)c1ccc(-n2cnnn2)c(C)c1 (centres undefined) | -8 | -11 | -11 | 7 | -17 | -8 | · | ·
CCN(CC)S(=O)(=O)c1ccc(NC(=O)Nc2cccc(C(F)(F)F)c2)cc1 | 14 | 94* | 39 | 8 | -14 | -35 | 87* | 35
COc1ccccc1-c1cc(C(F)(F)F)nc(S(C)(=O)=O)n1 | -1 | 97* | -27 | -21 | 5 | -14 | 79* | 53*
COC(=O)C1=C(C)N(CC2CC2)C(=NCc2cccc(C(F)(F)F)c2)N[C@H]1c1ccccc1 | 26 | 54* | · | 3 | · | 0 | 24 | ·
COc1ccc(CNCCC2(Cc3ccccc3)CC(C)N(C)CC2C)cc1OC (centres undefined) | 14 | 61* | -25 | -14 | -2 | -8 | 29 | ·
CC[C@]12c3[nH]c4cc(CCC(=O)N(C)C)ccc4c3CCN1C(=O)[C@@H](CC(=O)NCCN1CCOCC1)C[C@@H]2C(=O)N1CCN(C(=O)C2CC2)CC1 | -7 | 18 | · | · | · | 16 | · | ·
COc1cc(/C=N/NC(=O)c2ccc(C)nc2)cc([N+](=O)[O-])c1O | -3 | 14 | 21 | -22 | 12 | -1 | · | ·
CCCCn1c(=N)n(CC(=O)c2ccc(OC)cc2)c2ccccc21 | · | 79* | -2 | 36 | -4 | -5 | 44* | 48*
O=C(c1ccc(N2CCOCC2)cc1[N+](=O)[O-])N1CCOCC1 | 2 | -1 | 7 | -6 | -1 | 8 | · | ·
C/C(=N\NC(N)=S)c1ccc2c(c1)OCCO2 | -11 | -21 | -17 | -41 | -2 | -22 | · | ·
COc1cc(CCC(=O)NCc2ccc3c(c2)OCO3)cc(OC)c1OC | -4 | 10 | 10 | -16 | -7 | -4 | · | ·
COc1ccc2[nH]c(=O)c3c(c2c1)OC(C)(C)C=C3 | -31 | 90* | -3 | 9 | -25 | 4 | 75* | 57*
Cc1ccc(C(=O)O/N=C(\N)c2ccccn2)cc1C | 42 | 82* | 46 | -13 | 43 | -162 | 70* | 64*
O=C1Nc2ccccc2O/C1=C\c1c(F)cccc1Cl | 13 | 60* | -6 | 13 | -32 | 9 | 42* | 60*
O=C(c1cnn2c1NC(c1ccco1)CC2C(F)(F)F)N1CCN(c2cccc(Cl)c2)CC1 (centres undefined) | 2 | 59* | -71 | 38 | -25 | -21 | 51* | 56*
CC(C)CCN(C(=O)c1csnn1)C(C(=O)NC1CCCCC1)c1ccc(F)cc1 (centres undefined) | 23 | -6 | 14 | -6 | 4 | 6 | · | ·
CC(=O)C1=C(O)C(=O)N(c2ccc(O)cc2)C1c1ccccc1Cl (centres undefined) | 2 | -7 | 12 | 6 | -22 | 2 | · | ·
O=C(c1ccc(NS(=O)(=O)c2cccc(F)c2)cc1)N1CCCCC1 | 10 | 11 | -10 | 9 | -38 | 12 | · | ·
COc1cc(C(=O)O/N=C(\N)c2ccccn2)cc(OC)c1OC | 4 | 67* | -34 | 2 | -67 | -14 | -2 | ·
SMILES | Gli-Sufu block | Mdm2-MdmX inh | aSyn UTR inh | Jurkat NFkB inh | KLF5 inh | 697 NFkB inh | Mdm2-MdmX conf | FLuc counter
O=C(Cn1cnc(S(=O)(=O)N2CCCC2)c1)Nc1cccc(F)c1 | -5 | 14 | -1 | 7 | -46 | 14 | · | ·
CSc1ccc(/C=N/NC(=O)CNc2cccc3ccccc23)cc1 | -6 | 27 | 4 | 0 | -25 | 23 | · | ·
Cc1cc(C)c(O)c(-c2cc(C(=O)Nc3ccc(S(=O)(=O)N4CCOCC4)cc3)[nH]n2)c1 | 31 | 69* | -3 | 15 | -16 | -25 | 43* | 40*
COC(=O)c1cc2sccc2n1Cc1nc(-c2ccc(OC)cc2)oc1C | 4 | 68* | 39 | -19 | 6 | -14 | 28 | ·
COc1ccc(Nc2oc(COc3ccccc3OC)nc2C#N)cc1 | 35 | 68* | 98* | 5 | -1 | 11 | 64* | 72*
Cc1ccc(C(=O)NNc2c3ccccc3nc3ccccc23)cc1 | 11 | 1 | -87 | -24 | -17 | 11 | · | ·
CN(C)CCNC(=O)/C(=C/c1ccc(-c2ccc(Cl)cc2Cl)o1)NC(=O)c1ccccc1 | 7 | 100* | 29 | 7 | -11 | 15 | 100* | 26
CCN1C(=O)[C@@H]2[C@@H](c3ccc(-c4ccc(F)cc4)c(OC)c3)N3CCC[C@@]3(C(=O)OC)[C@@H]2C1=O | -2 | 35 | · | 8 | · | 11 | · | ·
COc1cc(/C=C2/OC(=O)c3cc([N+](=O)[O-])ccc32)cc(OC)c1OC | 4 | 67* | -18 | -12 | -3 | 13 | 0 | ·
O=C(Nc1ccncc1)Nc1cccc(C(F)(F)F)c1 | 10 | 48 | -1 | 3 | -14 | -16 | · | ·
C[C@H]1[C@H](c2ccccc2)C[C@@H](C(=O)O)C1(C)C | -2 | 13 | 4 | 6 | · | 12 | · | ·
Cc1cc(C)cc(C(=O)N(CCc2ccccc2)C2CC3CCC(C2)N3C)c1 (centres undefined) | 3 | 2 | 14 | 1 | -37 | -6 | · | ·
CCN(CC)S(=O)(=O)c1ccc(N2CCN(CCOc3ccc(OC)cc3)CC2)nc1 | -1 | 7 | 1 | 8 | 8 | -20 | · | ·
Oc1ccc(Cl)cc1/C=C/c1ccc2cccc(O)c2n1 | 12 | 60* | 15 | -29 | 27 | -79 | 39 | 63*
CC(=O)c1ccc(S(=O)(=O)N(C)CCCC(=O)NCc2ccc3c(c2)OCO3)cc1 | · | -35 | · | -22 | · | 4 | · | ·
CCN(C(=O)c1cc2c(=O)[nH]c3ccc(C)cc3c2s1)c1ccccc1C | 6 | 57* | 15 | -21 | 20 | -62 | -9 | ·
